The source of these data is PubChem BioAssay.

Calls of active or inactive are those of the source. Unless noted, the rule behind the calls is not given here.

Assay [1] is described as follows: compound effects on lung adenocarcinoma cell viability – A549, calcein-AM fluorescence, 48 h, basal, profiling panel (AID 1162). Note: test concentration not given here. The following applies: higher = more signal.
A short description of assay [2]: compound effects on differentiated 3T3-L1 adipocyte viability – cell-based, 3T3-L1 adipocytes, calcein-AM fluorescence, 48 h, basal, profiling panel (AID 1163). Note: test concentration not given here. The conditions noted are these: 3T3-L1 adipocytes viability, higher = more signal.
A short description of assay [3]: compound effects on hepatocellular carcinoma cell viability – HepG2, calcein-AM fluorescence, 48 h, basal, profiling panel (AID 1164). Note: test concentration not given here. The conditions noted are these: higher = more signal.
Assay [4] is described as follows: compound effects on multiple myeloma cell viability – MM1S, calcein-AM fluorescence, 48 h, basal, profiling panel (AID 1165).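 Note: viability of MM1S multiple myeloma cells under basal unstimulated conditions; test concentration not given here.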 The following applies: higher = more signal.
Assay [5] is described as follows: calcein-AM signal in unstimulated myeloma cells – cell-based, calcein-AM fluorescence, 48 h, PK04 Diversity Set, profiling panel (AID 1166).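 Note: cells grown under basal conditions without added stimulus; test concentration not given here.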 The following applies: RPMI8226 myeloma viability, higher = more signal.
A short description of assay [6]: JC-1 mitochondrial signal, unstimulated HepG2 cells – cell-based, JC-1 fluorescence, 24 h, 100 nL compound, profiling panel (AID 1167). Note: test concentration not given here. The following applies: HepG2 mitochondrial potential, higher = more signal.
The nature of assay [7]: JC-1 mitochondrial signal, unstimulated adipocytes – cell-based, JC-1 fluorescence, 3T3-L1 adipocytes, 24 h, 100 nL compound, profiling panel (AID 1168). Note: test concentration not given here. The conditions noted are these: JC-1 mitochondrial fluorescence, higher = more signal, called active from +8 up or from −8 down.
The nature of assay [8]: JC-1 mitochondrial signal, unstimulated myeloma cells – cell-based, JC-1 fluorescence, RPMI8226, 24 h, 100 nL compound, profiling panel (AID 1169). Note: test concentration not given here. The conditions noted are these: JC-1 mitochondrial potential fluorescence, higher = more signal.
Assay [9] can be described thus: JC-1 mitochondrial signal, unstimulated MM1S myeloma – cell-based, JC-1 fluorescence, 24 h, 100 nL compound, profiling panel (AID 1170). Note: test concentration not given here. The conditions noted are these: MM1S mitochondrial potential, higher = more signal.
The nature of assay [10]: resazurin metabolic signal in A549 cells – cell-based, resazurin fluorescence, 24 h, PK04 Diversity Set, profiling panel (AID 1171). Note: test concentration not given here. The conditions noted are these: A549 viability, higher = more signal, called active from +8 up or from −8 down. In general terms: Resazurin is reduced to fluorescent resorufin, in cell work by metabolically active cells.
Assay [11] in a line: resazurin metabolic signal in HepG2 cells – cell-based, resazurin fluorescence, 24 h, PK04 Diversity Set, profiling panel (AID 1172). Note: test concentration not given here. The conditions noted are these: HepG2 viability, higher = more signal.
The nature of assay [12]: budding yeast growth changes without added modifier – OD600, strain BY4716, 24 h, basal condition, primary screen (AID 1173). The following applies: S. cerevisiae BY4716 growth, OD600, 24 h; higher = more signal, called active from +8 up or from −8 down.
Assay [13] in a line: viability profiling in MM1S myeloma cells – cell-based, resazurin fluorescence, basal, 24 h, PK04 Diversity Set, profiling panel (AID 1174). Note: test concentration not given here. The conditions noted are these: higher = more signal, called active from +8 up or from −8 down.
The target in assay [14] is Dihydroorotate dehydrogenase (quinone), mitochondrial (Plasmodium falciparum (isolate 3D7)) (UniProt Q08210). Nature of the assay: inhibition of P. falciparum DHODH – biochemical, C-terminal His tag, absorbance 600 nm, primary screen (AID 1175).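 Note: recombinant parasite enzyme with a five histidine tag at its C terminus; test concentration not given here.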 The conditions noted are these: PfDHODH enzyme, DCIP absorbance 600 nm; higher = more signal, called active from +8 up or from −8 down.
Sequence of Dihydroorotate dehydrogenase (quinone), mitochondrial (Plasmodium falciparum (isolate 3D7)) (Q08210 whole entry, looked up): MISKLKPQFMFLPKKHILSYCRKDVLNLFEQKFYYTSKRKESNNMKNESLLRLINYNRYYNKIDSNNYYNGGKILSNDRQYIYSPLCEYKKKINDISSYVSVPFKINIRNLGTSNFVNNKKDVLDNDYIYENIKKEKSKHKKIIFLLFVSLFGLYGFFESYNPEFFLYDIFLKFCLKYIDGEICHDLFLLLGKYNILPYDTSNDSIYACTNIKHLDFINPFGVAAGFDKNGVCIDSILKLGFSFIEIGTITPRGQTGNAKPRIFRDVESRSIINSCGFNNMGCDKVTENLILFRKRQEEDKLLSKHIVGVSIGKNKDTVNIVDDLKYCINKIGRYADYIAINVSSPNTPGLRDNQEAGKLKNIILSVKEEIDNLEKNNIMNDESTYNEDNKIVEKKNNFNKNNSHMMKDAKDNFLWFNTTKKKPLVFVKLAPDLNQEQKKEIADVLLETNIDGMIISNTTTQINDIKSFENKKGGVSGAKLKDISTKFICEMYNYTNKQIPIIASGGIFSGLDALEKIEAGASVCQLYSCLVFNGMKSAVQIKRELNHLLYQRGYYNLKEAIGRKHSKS

A short description of assay [15]: inhibition of PAO1 biofilm formation – strain PAO1, LB-PBS medium, absorbance 600 nm, primary screen (AID 1176). Note: test concentration not given here. The following applies: P. aeruginosa PAO1 growth/biofilm, A600, 12 h; higher = more signal.
Assay [16] in a line: growth modulation of vineyard yeast isolate – strain RM11-1a, OD600, basal, 24 h, primary screen (AID 1177).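 Note: cultures grown under basal conditions with no added stressor; test concentration not given here.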 The following applies: S. cerevisiae RM11-1a growth, OD600, 24 h; higher = more signal, called active from +8 up or from −8 down.
The nature of assay [17]: growth of efflux-deficient E. coli DRC39 – strain DRC39, OD650, 24 h, E. coli filamentation inducers, primary screen (AID 1178).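 Note: growth measured as culture turbidity by optical density at 650 nm; test concentration not given here.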 The following applies: E. coli DRC39 acrAB, higher = more signal, called active from +8 up or from −8 down.
Assay [18] is described as follows: growth of efflux-deficient E. coli DRC39 – strain DRC39, OD650, 48 h, E. coli filamentation inducers, primary screen (AID 1179).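 Note: screen aims at cell division blockers that make cells filament.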 The following applies: E. coli DRC39 delta-acrAB growth, higher = more signal, called active from +8 up or from −8 down.
Assay [19] can be described thus: viability profiling in RPMI8226 myeloma cells – cell-based, resazurin fluorescence, basal, 24 h, PK04 Diversity Set, profiling panel (AID 1180).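 Note: RPMI8826 multiple myeloma cell line at 5000 cells per well; test concentration not given here.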 The following applies: higher = more signal.
Assay [20] deals with E3 ubiquitin-protein ligase XIAP (Homo sapiens) (UniProt P98170). Nature of the assay: small molecules binding XIAP protein – biophysical, small-molecule microarray, fluorescence 635 nm, primary screen (AID 1181).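 Note: score merges 667 nm emission and signal to noise over triplicate slides.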 The conditions noted are these: higher = more signal.
Sequence of E3 ubiquitin-protein ligase XIAP (Homo sapiens) (P98170 whole entry, looked up): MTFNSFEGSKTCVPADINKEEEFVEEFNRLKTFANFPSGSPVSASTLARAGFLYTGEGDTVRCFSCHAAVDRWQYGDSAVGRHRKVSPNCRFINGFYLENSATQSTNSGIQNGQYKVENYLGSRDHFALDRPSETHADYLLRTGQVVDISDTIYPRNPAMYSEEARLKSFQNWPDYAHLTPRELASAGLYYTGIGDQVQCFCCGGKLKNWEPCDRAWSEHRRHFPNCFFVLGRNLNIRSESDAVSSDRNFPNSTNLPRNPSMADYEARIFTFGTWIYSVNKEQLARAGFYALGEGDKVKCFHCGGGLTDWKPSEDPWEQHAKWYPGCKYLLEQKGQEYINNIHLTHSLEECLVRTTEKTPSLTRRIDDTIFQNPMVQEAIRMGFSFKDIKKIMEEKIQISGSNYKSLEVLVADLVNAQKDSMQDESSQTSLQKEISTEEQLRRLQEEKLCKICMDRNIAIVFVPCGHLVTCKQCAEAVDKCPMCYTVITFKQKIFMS

Take `COC(=O)[C@@]1(Cc2ccc(F)cc2)[C@H]2c3cc(C(=O)N4CCCC4)n(CCN4CNCC4=O)c3C[C@H]2CN1C(=O)c1ccccc1`: the z-score was -0.0823 in assay [1]; 1.32 in [2]; -0.403 in [3]; -0.0244 in assay [4]; -1.67 in [5]; 2.44 in assay [6]. Moreover, the z-score is -0.933 (inactive) in [7]; -0.452 in [8]; -1.23 in [9]; 0.415 (inactive) in assay [10]; 0.424 in assay [11]; 1.39 (inactive) in assay [12]. Also, the z-score was -0.758 (inactive) in assay [13]; 0.976 (inactive) in assay [15]; 0.76 (inactive) in assay [16]; 0.264 (inactive) in [17]; -1.03 (inactive) in assay [18]; -0.628 in assay [19]. The figures for the composite z-score in [14] and in [20] were -0.421 (inactive) and 0.253, respectively.
On to `CCOC(=O)C1CCCCN1` (stereo not given), for which the z-score in assay [1] was -0.293; in [2], 0.542; in assay [3], 0.0621; in assay [4], 0.481; in assay [5], 0.166; in assay [6], -0.319. In addition, the z-score was 0.121 (inactive) in [7]; 0.292 in assay [8]; 0.319 in assay [9]; -0.642 (inactive) in assay [10]; -0.241 in assay [11]; 0.466 (inactive) in [12]. Also, the z-score was 0.122 (inactive) in assay [13]; 0.0619 (inactive) in [15]; 0.0958 (inactive) in assay [16]; -0.33 (inactive) in [17]; -0.0724 (inactive) in [18]; -0.809 in assay [19]. In addition, the results for the composite z-score in assay [14] and in [20] were -0.254 (inactive) and -0.222, respectively.
As for `COc1cc2c(cc1O)C(C)N(Cc1ccc([N+](=O)[O-])o1)CC2` (stereo not given), the z-score in assay [1] was 0.687; in assay [2] it was 0.831; in assay [3], -0.963; in assay [4] it was -1.21; in [5] it was -0.867; in assay [6] it was -2.09. Further, the z-score in assay [7] was -0.741 (inactive); in [8], 0.105; in [9], -0.208; in assay [10], -0.0799 (inactive); in [11], -0.11; in assay [12] it was -0.942 (inactive). Moreover, the z-score in [13] was -0.653 (inactive); in assay [15], -0.103 (inactive); in [16] it was -0.74 (inactive); in assay [17] it was -1.04 (inactive); in assay [18], -0.679 (inactive); in assay [19] it was -0.396. Besides, the composite z-score in [14] was -0.749 (inactive); in [20], -0.127.
As for `COC(=O)[C@@]1(Cc2ccccc2N=[N+]=[N-])N=C(c2ccc(OCCCO)cc2)O[C@H]1c1ccccc1N=[N+]=[N-]`, the z-score was -1.53 in assay [1]; 0.342 in assay [2]; -5.52 in [3]; -3.65 in assay [4]; -4.04 in assay [5]; -1.63 in assay [6]. The z-score in assay [7] was -0.0913 (inactive); in assay [8] it was -1.13; in assay [9] it was -2.92; in assay [10] it was -2.94 (inactive); in [11], -4.43; in assay [12], -0.596 (inactive). The z-score in [13] was -8.41 (active); in assay [15], 0.715 (inactive); in [16], 0.897 (inactive); in assay [17] it was 2.12 (inactive); in assay [18] it was 1.91 (inactive); in assay [19], -6.83. Moreover, the composite z-score in assay [14] was -0.071 (inactive); in assay [20], 0.0296.
